{"source": "the supplement of paper PMC11741263", "about": "“Chemoproteomic Profiling of C. albicans for Characterization of Anti-fungal Kinase Inhibitors” (bioRxiv, 2025)", "assay_in_all_cases": "MIB bead binding, log2 fold change vs DMSO (log2 ratio); higher = less competition (weaker engagement)", "key": {"ATG1": {"target": "T1, ATG1 (UniProt Q5A649)", "T1 sequence (whole entry)": "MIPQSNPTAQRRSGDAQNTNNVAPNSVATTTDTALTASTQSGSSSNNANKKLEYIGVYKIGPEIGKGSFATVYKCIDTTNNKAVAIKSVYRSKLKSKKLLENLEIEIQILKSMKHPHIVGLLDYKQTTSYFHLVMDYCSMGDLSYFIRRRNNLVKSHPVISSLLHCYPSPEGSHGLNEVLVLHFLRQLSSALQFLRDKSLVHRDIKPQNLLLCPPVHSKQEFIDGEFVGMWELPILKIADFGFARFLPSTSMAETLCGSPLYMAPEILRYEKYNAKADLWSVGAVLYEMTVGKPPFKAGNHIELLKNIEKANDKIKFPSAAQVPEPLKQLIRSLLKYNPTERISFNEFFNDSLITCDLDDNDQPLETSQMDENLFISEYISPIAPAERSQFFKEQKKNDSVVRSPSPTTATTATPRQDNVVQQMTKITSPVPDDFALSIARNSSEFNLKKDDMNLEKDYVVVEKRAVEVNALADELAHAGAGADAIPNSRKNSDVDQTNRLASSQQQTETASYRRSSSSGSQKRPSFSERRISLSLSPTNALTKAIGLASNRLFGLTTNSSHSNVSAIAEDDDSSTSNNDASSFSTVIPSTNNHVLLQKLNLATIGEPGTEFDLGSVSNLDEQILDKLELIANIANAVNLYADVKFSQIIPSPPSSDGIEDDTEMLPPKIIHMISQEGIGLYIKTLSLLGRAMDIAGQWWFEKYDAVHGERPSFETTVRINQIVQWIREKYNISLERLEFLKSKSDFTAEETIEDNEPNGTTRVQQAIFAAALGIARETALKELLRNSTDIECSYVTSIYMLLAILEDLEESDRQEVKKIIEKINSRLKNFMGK"}, "PKC1": {"target": "T2, PKC1 (UniProt P43057)", "T2 sequence (whole entry)": "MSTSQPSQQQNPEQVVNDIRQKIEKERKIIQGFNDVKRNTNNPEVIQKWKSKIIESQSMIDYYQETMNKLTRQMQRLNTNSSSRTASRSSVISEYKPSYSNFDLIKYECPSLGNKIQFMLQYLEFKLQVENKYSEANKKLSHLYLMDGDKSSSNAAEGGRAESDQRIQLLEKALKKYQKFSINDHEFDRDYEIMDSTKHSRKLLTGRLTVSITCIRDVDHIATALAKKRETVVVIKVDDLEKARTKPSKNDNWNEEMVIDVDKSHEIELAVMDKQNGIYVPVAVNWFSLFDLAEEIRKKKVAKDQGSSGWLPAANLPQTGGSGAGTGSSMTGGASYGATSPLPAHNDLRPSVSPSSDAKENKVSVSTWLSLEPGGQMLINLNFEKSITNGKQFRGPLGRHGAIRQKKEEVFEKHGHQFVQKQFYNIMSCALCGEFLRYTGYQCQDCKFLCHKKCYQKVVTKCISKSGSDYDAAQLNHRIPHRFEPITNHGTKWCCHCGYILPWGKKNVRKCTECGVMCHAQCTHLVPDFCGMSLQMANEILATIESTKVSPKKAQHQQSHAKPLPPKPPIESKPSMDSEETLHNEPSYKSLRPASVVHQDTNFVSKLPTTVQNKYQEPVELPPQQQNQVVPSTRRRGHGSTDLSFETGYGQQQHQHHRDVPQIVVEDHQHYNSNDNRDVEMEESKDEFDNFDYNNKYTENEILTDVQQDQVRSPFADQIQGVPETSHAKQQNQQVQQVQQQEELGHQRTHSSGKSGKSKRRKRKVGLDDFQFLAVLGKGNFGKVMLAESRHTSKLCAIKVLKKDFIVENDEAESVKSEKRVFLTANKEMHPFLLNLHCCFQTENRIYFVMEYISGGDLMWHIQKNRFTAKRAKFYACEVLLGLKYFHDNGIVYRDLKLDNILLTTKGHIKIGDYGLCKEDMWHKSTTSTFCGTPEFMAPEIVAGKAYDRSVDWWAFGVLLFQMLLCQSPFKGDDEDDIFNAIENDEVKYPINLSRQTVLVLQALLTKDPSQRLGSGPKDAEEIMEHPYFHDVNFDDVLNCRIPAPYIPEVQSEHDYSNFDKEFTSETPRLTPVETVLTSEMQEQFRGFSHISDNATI"}, "PKH2": {"target": "T3, PKH2 (UniProt Q5A3P6)", "T3 sequence (whole entry)": "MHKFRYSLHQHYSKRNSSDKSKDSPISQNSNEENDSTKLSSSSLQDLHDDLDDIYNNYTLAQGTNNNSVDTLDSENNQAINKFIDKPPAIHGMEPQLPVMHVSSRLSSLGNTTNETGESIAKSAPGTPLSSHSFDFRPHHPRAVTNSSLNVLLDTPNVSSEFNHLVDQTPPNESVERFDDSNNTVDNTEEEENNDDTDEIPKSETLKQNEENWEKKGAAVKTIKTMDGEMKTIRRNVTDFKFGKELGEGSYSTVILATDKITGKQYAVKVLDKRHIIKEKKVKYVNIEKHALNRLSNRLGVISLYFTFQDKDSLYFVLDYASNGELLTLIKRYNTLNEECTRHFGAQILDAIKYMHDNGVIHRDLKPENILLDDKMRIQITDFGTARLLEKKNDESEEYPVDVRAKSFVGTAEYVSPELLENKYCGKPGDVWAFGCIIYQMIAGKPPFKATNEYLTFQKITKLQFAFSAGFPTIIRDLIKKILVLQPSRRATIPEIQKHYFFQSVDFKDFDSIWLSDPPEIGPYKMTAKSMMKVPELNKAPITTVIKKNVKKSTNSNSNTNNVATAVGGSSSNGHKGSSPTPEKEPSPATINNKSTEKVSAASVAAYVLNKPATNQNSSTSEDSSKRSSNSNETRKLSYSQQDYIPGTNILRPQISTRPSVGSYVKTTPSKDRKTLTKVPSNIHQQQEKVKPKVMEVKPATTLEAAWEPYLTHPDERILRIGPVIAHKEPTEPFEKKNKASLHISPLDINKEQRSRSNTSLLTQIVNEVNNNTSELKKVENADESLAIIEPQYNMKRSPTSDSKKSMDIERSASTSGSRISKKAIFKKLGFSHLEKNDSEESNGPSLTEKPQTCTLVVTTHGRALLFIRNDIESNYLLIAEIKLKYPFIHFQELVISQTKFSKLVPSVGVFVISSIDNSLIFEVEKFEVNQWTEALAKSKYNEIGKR"}}}
{"smiles": "Cc1[nH]nc2ccc(-c3cc(OC[C@@H](N)Cc4ccccc4)cnc3-c3ccoc3)cc12", "values": [{"measurement": "MIB bead binding (log2)", "setting": "ATG1; 0.1 µM", "value": -0.123}, {"measurement": "MIB bead binding (log2)", "setting": "ATG1; 1 µM", "value": -0.147}, {"measurement": "MIB bead binding (log2)", "setting": "ATG1; 10 µM", "value": -0.524}, {"measurement": "MIB bead binding (log2)", "setting": "PKC1; 0.1 µM", "value": -0.235}, {"measurement": "MIB bead binding (log2)", "setting": "PKC1; 1 µM", "value": 0.00546}, {"measurement": "MIB bead binding (log2)", "setting": "PKC1; 10 µM", "value": -0.233}, {"measurement": "MIB bead binding (log2)", "setting": "PKH2; 0.1 µM", "value": -0.165}, {"measurement": "MIB bead binding (log2)", "setting": "PKH2; 1 µM", "value": -0.0865}, {"measurement": "MIB bead binding (log2)", "setting": "PKH2; 10 µM", "value": -0.756}]}
